Laboratory results reported in PMC12136788.
Positions count from the first letter of the chain named. Over roughly 24,000 sequences, “enrichment r” has its median near 0.99; the highest 2% begin near 3.7. What follows is part of a selection rich in the highest values, with near analogues and random picks from the rest.

T1: UNK ZnF1-3 (human, UniProt Q9C0B0 31-174)
T1 sequence: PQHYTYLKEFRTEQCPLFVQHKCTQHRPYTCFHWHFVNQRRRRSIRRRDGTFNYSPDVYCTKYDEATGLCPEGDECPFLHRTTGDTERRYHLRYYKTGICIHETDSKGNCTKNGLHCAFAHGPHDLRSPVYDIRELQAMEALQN

B1: 11472005_11472125_940_CDS_ENSG00000105520_ENST00000251473|human|control|control (ssRNA)
RNA: GGGAGUUCUACAGUCCGACGAUCCUUGCAGGGGAAGGCGCGGCGCGCGGCGGCCACGAGGCUGGGACUGCCAGCGCAGGCACCCUGGUCAGUGACAAAGCGGUCGGGACCUGGCCGAUCCGGAGAAGGUGGCAGGCAGCCCAGCAACAGAGGAUUGAGCAUCA
B2: chr17:45760540:45760541:+_ENSG00000108424_ENST00000290158|hu_hu|motif|central (ssRNA)
RNA: GGGAGUUCUACAGUCCGACGAUCUUUCCCUAGAGUAAAAAAAACAAAAAACAAAACCAAAAAAAAAAAACAAAACAAAACCGGAAGAGCGUCUUUCCUCUGUGUGUGUGUUUUUUUUUUUUUUUUUUUUUUUUUUUUUACAUCCAACAGAGGAUUGAGCAUCA
B3: chr3:41267201:41267202:+_ENSG00000168036_ENST00000349496|hu_mus|motif|central (ssRNA)
RNA: GGGAGUUCUACAGUCCGACGAUCCAAGAAUUUCACGUUUGUUUUGUUGAGCAAAGCAACCAUUUUCUGCAGUCCACCAGCGGGGCGCACUGCCAUUUUAGCUCCUUCCUGAUGGAGCAGGAGAUUAUGCAGUGUCGUGAUGGCCAACAGAGGAUUGAGCAUCA
B4: chr17:15081082:15081083:+_ENSMUSG00000050088_ENSMUST00000052691|mus_mus|FALSE|FALSE (ssRNA)
RNA: GGGAGUUCUACAGUCCGACGAUCUGCUCCAGCAUAUUCAAGGGAUCAGAAGAGAAUUUCAAGCACCAGUUUCAAAAUGCUAAUCAAUAUCGUCCAGAGAACUGAUUCCUCCUCUUGGGCUGCCUCUUCUGGAGCGUAAGCCUGCAACAGAGGAUUGAGCAUCA
B5: chr2:55200753:55200754:-_ENSG00000115310_ENST00000317610|hu_mus|FALSE|FALSE (ssRNA)
RNA: GGGAGUUCUACAGUCCGACGAUCUUGGAUUUUGGCCAUGGCAUCCUUAACGCUCUUGUUUGCAAGUCCUAGAUAAUGAUCUAUCUGCGCCUGAUGCCGUUCAUAUAUAACAGGAAUACUGAAGAGUGAGAUCAGAGCUAAAAUCAACAGAGGAUUGAGCAUCA
B6: chr3:100438856:100438857:+_ENSG00000114354_ENST00000490574|hu_hu|motif|central (ssRNA)
RNA: GGGAGUUCUACAGUCCGACGAUCAACAAAUAAUGUCAGUUUCAGUAUCCUACUGCACUGAAUUGCAAAGGAAAGGUCAGAACGGUCAAAAAUUGUUAUAAGAUCUCCAUCUUCAUCUUUAUACUUUAUUGUUACUUCAUCAUUCAACAGAGGAUUGAGCAUCA
B7: 110847190_110847310_5644_3pUTR_ENSMUSG00000021700_ENSMUST00000167824|mouse|control|control (ssRNA)
RNA: GGGAGUUCUACAGUCCGACGAUCUAGUUGCUGAGGGGAACUGAAGAAUGAGGCAAUGCUGUUCUGUGGGGAUAGUGCUUUUAGAAUAUCCUUAAUCAUUUUUUUUUAAAAAACAUGUGGCAGUAUAAAAGGACUACACAAUGACAACAGAGGAUUGAGCAUCA
B8: chr2:203071915:203071916:-_ENSG00000116030_ENST00000392246|hu_mus|FALSE|FALSE (ssRNA)
RNA: GGGAGUUCUACAGUCCGACGAUCCUAAGAGAUGGAGUGCCAGUAUUCAAUUUUCAUUUUGAACACCACAUUACAAAAGAACUAUUUUUAAAAAUAAAAAAGGAUUGAGGGAAAGGAAAAAUAAAAAAUAAAAAGAAUUAUCUACAACAGAGGAUUGAGCAUCA
B9: chr8:96496865:96496866:-_ENSMUSG00000031751_ENSMUST00000053766|mus_hu|motif|central (ssRNA)
RNA: GGGAGUUCUACAGUCCGACGAUCGCAGUCCAGUCAACACCAGAAGAGAUCAUACCUACAGUUAAAAUUUGCAGUGUUUCGGAGGGGAAGAGAAAUGUCACAUAGAAAGUAUUACAAAGAAGGAUUAAAUUUAUCAGCUGUCCACAACAGAGGAUUGAGCAUCA
B10: chr2:203071915:203071916:-_ENSG00000116030_ENST00000392246|hu_mus|motif|central (ssRNA)
RNA: B8 RNA with U82G, A83G
B11: chr6:31461392:31461393:+_ENSMUSG00000025609_ENSMUST00000026699|mus_mus|motif|central (ssRNA)
RNA: GGGAGUUCUACAGUCCGACGAUCACCUGACGGACACUAGAGGCUUUGGAUAACCAUGUCAUUUCAACAGUAAGACAAACGGUAGAGACAACCCCCACAGUCAAAAACCACAUAUAAAAAUUAGAAUUUGCUUAAUACAGAAAACAACAGAGGAUUGAGCAUCA
B12: chr11:51935959:51935960:+_ENSMUSG00000020349_ENSMUST00000020608|mus_hu|FALSE|FALSE (ssRNA)
RNA: GGGAGUUCUACAGUCCGACGAUCGGUUCUGACAAUAACAAAGAACAACAUGGGGCUGAGAUUUGAGUAGGGAAUAAACUGAGUGCAGACAAAUCAUAUAAUUAAAUUAAACGGUAUCCCUGAAAAUAAAAAGAACAAUUUCAACAACAGAGGAUUGAGCAUCA
B13: chr16:36085169:36085170:+_ENSMUSG00000075229_ENSMUST00000164916|mus_mus|FALSE|FALSE (ssRNA)
RNA: GGGAGUUCUACAGUCCGACGAUCCUUUAAUAACGUUAAGUCAUCCAGGUUCUUUUCUCUCUCUUCUCGGAGACUUUUUACUACUGCUGAGGUCUGGGCUAUACAGUUCUUUAUAACUCUGUCCCUACUGACAUGAGCUGCCAUCAACAGAGGAUUGAGCAUCA
B14: chr13:113752066:113752067:+_ENSG00000126217_ENST00000375604|hu_mus|FALSE|FALSE (ssRNA)
RNA: GGGAGUUCUACAGUCCGACGAUCAGGGGAAGUGGGGCCUGCCCUGACGUGGAGAGGCAGCCAGUGCCUGAGUUGCUGAGGAUGACUGACAGCAUGGAGUUAUACAUUUUCUUUAAAAAUAAUAAAAAUAUCCUAAUUUAAUGACAACAGAGGAUUGAGCAUCA

molecular target: T1, UNK ZnF1-3; experiment: nsRBNS (natural sequence RNA bind-n-seq); RBNS binding buffer (assumed for nsRBNS): 25 mM Tris pH 7.5, 150 mM KCl, 3 mM MgCl2, 0.01% Triton X-100, 500 ug/ml BSA, 20 U/ml SUPERase-In, 4 C; UNK is unkempt and MSI1 is Musashi-1; names of the RNAs are library labels; protein concentration not given here; high values mean tight binding

Binder	binding signal [enrichment R]
B1	0.958
B2	3.38
B3	0.539
B4	1.42
B5	1.23
B6	0.76
B7	1.67
B8	10.6
B9	3.52
B10	10.9
B11	3.37
B12	3.8
B13	0.477
B14	3.79
